# Measured values reported in the supplement of paper PMC12340641.
# Test system: HEK293FT dCK*-IKZF1
# Test: relative growth recovery (pomalidomide 10 uM = 100%, DMSO = 0%); higher = more growth rescue (IKZF1 fusion degradation)
# Conditions: compound concentration: 5 uM; AraC concentration: 0.3 uM; overnight pretreatment + 4 days AraC
# Method in brief: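 HEK293FT cells stably expressing a dCK*-IKZF1 fusion (300/well, 384-well) received 5 μM compound 2 h after seeding. After overnight at 37 °C they received a nucleoside suicide substrate at 0.3 μM plus medium for 4 days. On day 5, Hoechst 33342-stained nuclei were counted by whole-well imaging. Growth recovery was normalised per plate to a reference degrader (100%) and vehicle (0%); values are means of duplicates run on different days.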
row,SMILES,relative growth recovery [%]
1,O=C(/C=C/c1cccnc1)c1ccncc1,-6.42
2,COCCOC(=O)C1=C(C)NC(C)=C(C(=O)OC(C)C)C1c1cccc([N+](=O)[O-])c1 (stereo unspecified),6.1
3,COC(=O)Nc1nc2ccc(Sc3ccccc3)cc2[nH]1,-9.72
4,Nc1nc2c(ccc3ccccc32)s1,0.375
5,c1cc2c(cc1C1CCCCC1)c1c3n2CCNC3CCC1 (stereo unspecified) [tetrindole],-9.3
6,CN(C)CCCN1c2ccccc2Sc2ccc(Cl)cc21,-1.89
7,CC(=O)Nc1cccc(Nc2ncnc(N3CCC(OCc4ccc(OC(F)(F)F)cc4)CC3)n2)c1C,1.55
8,Cn1c(NCCN(CCO)CCCc2ccc([N+](=O)[O-])cc2)cc(=O)n(C)c1=O [nifekalant],3.56
9,COC(=O)Nc1nc2cc(SC(C)C)ccc2[nH]1 [methiazole],-10.8
10,O=C(Nc1cnc(Cl)nc1)c1ccc(F)c(F)c1,4.13
11,NCCNc1ccc(NCCN)c2c1C(=O)c1ccncc1C2=O.O=C(O)/C=C\C(=O)O.O=C(O)/C=C\C(=O)O [Pixantrone (dimaleate)],-1.7
12,Cc1ccc(S(=O)(=O)NC(=O)NN2CC3CCCC3C2)cc1 (stereo unspecified),1.34
13,Nc1nc(=O)n([C@H]2C[C@H](O)[C@@H](CO)O2)cc1F [5-Fluoro-2'-deoxycytidine],-8.98
14,COc1cc(NS(=O)(=O)c2ccc(N)cc2)nc(OC)n1,-4.54
15,O=c1c(O)c(-c2ccc(O)c(O)c2)oc2cc(O)ccc12 [Fisetin (Fustel)],-3.06
16,Nc1ccc(-c2ccc3ncc4ccc(=O)n(-c5cccc(C(F)(F)F)c5)c4c3c2)cn1 [torin-2],-12.2
